The source made the active and inactive calls. Unless noted, no stated cut-off is given here; in the data, active means nuclear beta-catenin stimulation mostly above about 4.2% (no sharp cut-off); inactive means mostly below about 10%.

One assay can be described thus: Cy5 fluorescence quenching or enhancement artefacts, artefact control for HCV NS3 helicase inhibitor project, biochemical, LOPAC1280 (AID 687037; call rule not given here). Conditions: Cy5-DNA-NS3h complex fluorescence interference counterscreen.
As for `C[N+]1(CCCCC[N+]2(C)CCCC2)CCCC1`, the fluorescence ratio (interference) was 1 (inactive).

Turning to `Cn1cnc2c1c(=O)[nH]c(=O)n2C`, the fluorescence ratio (interference) was 1 (inactive).

Regarding `C=CCc1ccccc1OCC(O)CNC(C)C` (stereo not drawn), the fluorescence ratio (interference) was 1 (inactive).

Turning to `CCCCC1C(=O)N(c2ccccc2)N(c2ccccc2)C1=O`, the fluorescence ratio (interference) is 1 (inactive).

Take `CSc1ccc2c(c1)C(N1CCN(C)CC1)Cc1ccccc1S2` (stereo not drawn): the fluorescence ratio (interference) is 0.9 (inactive).

Take `CC(CN(C)C)CN1c2ccccc2CCc2ccccc21` (stereo not drawn): the fluorescence ratio (interference) was 1 (inactive).

For `O=c1c(O)c(-c2ccc(O)c(O)c2)oc2cc(O)cc(O)c12`, the fluorescence ratio (interference) was 0.9 (inactive).

In the case of `CCN(CC)CCNC(=O)c1ccc(NC(C)=O)cc1`, the fluorescence ratio (interference) was 1 (inactive).

For the compound `NNc1nncc2ccccc12`, the fluorescence ratio (interference) was 1 (inactive).

For the compound `Cc1cn[nH]c1`, the fluorescence ratio (interference) was 0.9 (inactive).

`C[N+](C)(C)CCCCCC[N+](C)(C)C`: the fluorescence ratio (interference) is 1 (inactive).

Consider `COc1cc(C(=O)OCCCN2CCCN(CCCOC(=O)c3cc(OC)c(OC)c(OC)c3)CC2)cc(OC)c1OC`, for which the fluorescence ratio (interference) is 1 (inactive).

A further assay in a line: stimulators of nuclear beta-catenin in C2C12, primary screen, imaging, WNT3A-conditioned medium, mouse C2C12, NPC library (AID 1117326). The note with it: at 10 µM, stronger effect = higher value.
`C[N+]1(CCCCC[N+]2(C)CCCC2)CCCC1`: the nuclear beta-catenin stimulation is -1.8% (inactive).

Consider `O=C(N[C@H](CO)[C@H](O)c1ccc([N+](=O)[O-])cc1)C(Cl)Cl`, for which the nuclear beta-catenin stimulation is -0.9% (inactive).

With `CN(C)CCc1c[nH]c2ccc(CS(=O)(=O)N3CCCC3)cc12`, the nuclear beta-catenin stimulation is 1.7% (inactive).

As to `Nc1ccc(S(=O)(=O)Nc2ccccn2)cc1`, the nuclear beta-catenin stimulation was -0.3% (inactive).

On to `NC(N)=N/N=C/c1c(Cl)cccc1Cl`, for which the nuclear beta-catenin stimulation was -0.1% (inactive).

In the case of `Cn1cnc2c1c(=O)[nH]c(=O)n2C`, the nuclear beta-catenin stimulation is 0.9% (inactive).

With `CCn1cc(C(=O)O)c(=O)c2cnc(N3CCNCC3)nc21`, the nuclear beta-catenin stimulation was 1.9% (inactive).

`NC(=O)NC(=O)Cc1ccccc1`: the nuclear beta-catenin stimulation is 0.2% (inactive).

For the compound `C=CCc1ccccc1OCC(O)CNC(C)C` (stereo not drawn), the nuclear beta-catenin stimulation was 0.1% (inactive).

Regarding `CCCCC1C(=O)N(c2ccccc2)N(c2ccccc2)C1=O`, the nuclear beta-catenin stimulation was -2% (inactive).

`CCCCOc1ccc(OCCCN2CCOCC2)cc1`: the nuclear beta-catenin stimulation is 1.4% (inactive).

With `CC(=O)[C@@]1(O)CC[C@H]2[C@@H]3C[C@H](C)C4=CC(=O)C=C[C@]4(C)[C@@]3(F)[C@@H](O)C[C@@]21C`, the nuclear beta-catenin stimulation was 2.3% (inactive).

`CCN(CC)CCOC(=O)C(c1ccccc1)C1CCCCC1` (stereo not drawn): the nuclear beta-catenin stimulation was 5% (inactive).

With `C=CCc1ccc(O)c(OC)c1`, the nuclear beta-catenin stimulation is 1.1% (inactive).

For the compound `CCC(=O)c1c(O)cc(O)cc1O`, the nuclear beta-catenin stimulation was 1.8% (inactive).

In the case of `CSc1ccc2c(c1)C(N1CCN(C)CC1)Cc1ccccc1S2` (stereo not drawn), the nuclear beta-catenin stimulation was 61.9% (active).

For `CCN(CC)CCOc1ccc(/C(=C(\Cl)c2ccccc2)c2ccccc2)cc1`, the nuclear beta-catenin stimulation was 40.9% (active).

Regarding `CC(CN(C)C)CN1c2ccccc2CCc2ccccc21` (stereo not drawn), the nuclear beta-catenin stimulation was -1.5% (inactive).

Take `O=c1c(O)c(-c2ccc(O)c(O)c2)oc2cc(O)cc(O)c12`: the nuclear beta-catenin stimulation was 2.6% (inactive).

`Cc1nnc(NS(=O)(=O)c2ccc(N)cc2)s1`: the nuclear beta-catenin stimulation was -0.1% (inactive).

Take `Nc1ncnc2c1ncn2[C@@H]1O[C@H](CO)[C@@H](O)[C@H]1O`: the nuclear beta-catenin stimulation was 10.9% (inactive).

Take `O=C1C(O)=C(O)C(=O)C(O)=C1O`: the nuclear beta-catenin stimulation is -1.5% (inactive).

As to `Oc1cccc(O)c1`, the nuclear beta-catenin stimulation is -0.3% (inactive).

With `CCN(CC)CCNC(=O)c1ccc(NC(C)=O)cc1`, the nuclear beta-catenin stimulation is -1.2% (inactive).

As for `CC1(C)O[C@@H]2C[C@H]3[C@@H]4CCC5=CC(=O)CC[C@]5(C)[C@@]4(F)[C@@H](O)C[C@]3(C)[C@]2(C(=O)CCl)O1`, the nuclear beta-catenin stimulation is -0.6% (inactive).

Take `NNc1nncc2ccccc12`: the nuclear beta-catenin stimulation is -0.9% (inactive).

With `CCOc1ccc(Cc2nccc3cc(OCC)c(OCC)cc23)cc1OCC`, the nuclear beta-catenin stimulation is 1.8% (inactive).

On to `NS(=O)(=O)c1cc2c(cc1Cl)NC(CSCc1ccccc1)=NS2(=O)=O`, for which the nuclear beta-catenin stimulation is -0.6% (inactive).

Regarding `CC(C(=O)O)c1ccc(C(=O)c2cccs2)cc1` (stereo not drawn), the nuclear beta-catenin stimulation was -2.4% (inactive).

In the case of `N[C@@H](CCC(=O)N[C@@H](CS)C(=O)NCC(=O)O)C(=O)O`, the nuclear beta-catenin stimulation is -1% (inactive).

As to `OC(CCN1CCCCC1)(c1ccccc1)c1ccccc1`, the nuclear beta-catenin stimulation is 0.4% (inactive).

On to `COc1ccnc(CS(=O)c2nc3ccc(OC(F)F)cc3[nH]2)c1OC` (stereo not drawn), for which the nuclear beta-catenin stimulation was -0.4% (inactive).

Consider `CC[C@]12CCCN3CCc4c(n(c5ccccc45)[C@@](O)(C(=O)OC)C1)[C@@H]32`, for which the nuclear beta-catenin stimulation is -2.1% (inactive).

Turning to `Cc1cn[nH]c1`, the nuclear beta-catenin stimulation is -2.1% (inactive).

Take `CCCCc1nc(Cl)c(CO)n1Cc1ccc(-c2ccccc2-c2nn[nH]n2)cc1`: the nuclear beta-catenin stimulation is 2.6% (inactive).

For `C[N+](C)(C)CCCCCC[N+](C)(C)C`, the nuclear beta-catenin stimulation was -0.3% (inactive).

In the case of `O=C(OCc1ccccc1)c1ccccc1`, the nuclear beta-catenin stimulation is 0.4% (inactive).

`COc1cc(C(=O)OCCCN2CCCN(CCCOC(=O)c3cc(OC)c(OC)c(OC)c3)CC2)cc(OC)c1OC`: the nuclear beta-catenin stimulation was 1.3% (inactive).

The assay is the same for the next values; noted with them: stimulation, at 2 µM, stronger effect = higher value.
`C[N+]1(CCCCC[N+]2(C)CCCC2)CCCC1`: the nuclear beta-catenin stimulation came to 0.5%.

For `O=C(N[C@H](CO)[C@H](O)c1ccc([N+](=O)[O-])cc1)C(Cl)Cl`, the nuclear beta-catenin stimulation is -0.3%.

Consider `CN(C)CCc1c[nH]c2ccc(CS(=O)(=O)N3CCCC3)cc12`, for which the nuclear beta-catenin stimulation was 1.6%.

`Nc1ccc(S(=O)(=O)Nc2ccccn2)cc1`: the nuclear beta-catenin stimulation came to 1%.

Turning to `NC(N)=N/N=C/c1c(Cl)cccc1Cl`, the nuclear beta-catenin stimulation was -1.1%.

As for `Cn1cnc2c1c(=O)[nH]c(=O)n2C`, the nuclear beta-catenin stimulation stood at 1%.

Take `CCn1cc(C(=O)O)c(=O)c2cnc(N3CCNCC3)nc21`: the nuclear beta-catenin stimulation is 4.3%.

For `NC(=O)NC(=O)Cc1ccccc1`, the nuclear beta-catenin stimulation was -0.4%.

Consider `C=CCc1ccccc1OCC(O)CNC(C)C` (stereo not drawn), for which the nuclear beta-catenin stimulation is -0.5%.

Regarding `CCCCC1C(=O)N(c2ccccc2)N(c2ccccc2)C1=O`, the nuclear beta-catenin stimulation was -0.9%.

Take `CCCCOc1ccc(OCCCN2CCOCC2)cc1`: the nuclear beta-catenin stimulation was found to be 0.4%.

Take `CC(=O)[C@@]1(O)CC[C@H]2[C@@H]3C[C@H](C)C4=CC(=O)C=C[C@]4(C)[C@@]3(F)[C@@H](O)C[C@@]21C`: the nuclear beta-catenin stimulation came out at 0.2%.

With `CCN(CC)CCOC(=O)C(c1ccccc1)C1CCCCC1` (stereo not drawn), the nuclear beta-catenin stimulation turned out to be 0.5%.

For the compound `C=CCc1ccc(O)c(OC)c1`, the nuclear beta-catenin stimulation is 4.6%.

Turning to `CCC(=O)c1c(O)cc(O)cc1O`, the nuclear beta-catenin stimulation was determined as 2%.

Regarding `CSc1ccc2c(c1)C(N1CCN(C)CC1)Cc1ccccc1S2` (stereo not drawn), the nuclear beta-catenin stimulation is 1.4%.

On to `CCN(CC)CCOc1ccc(/C(=C(\Cl)c2ccccc2)c2ccccc2)cc1`, for which the nuclear beta-catenin stimulation was 12.4%.

Take `CC(CN(C)C)CN1c2ccccc2CCc2ccccc21` (stereo not drawn): the nuclear beta-catenin stimulation is -0.7%.

Turning to `O=c1c(O)c(-c2ccc(O)c(O)c2)oc2cc(O)cc(O)c12`, the nuclear beta-catenin stimulation amounted to 1.7%.

For `Cc1nnc(NS(=O)(=O)c2ccc(N)cc2)s1`, the nuclear beta-catenin stimulation worked out at 1.2%.

With `Nc1ncnc2c1ncn2[C@@H]1O[C@H](CO)[C@@H](O)[C@H]1O`, the nuclear beta-catenin stimulation turned out to be 1.8%.

For the compound `O=C1C(O)=C(O)C(=O)C(O)=C1O`, the nuclear beta-catenin stimulation is 0.7%.

As to `Oc1cccc(O)c1`, the nuclear beta-catenin stimulation came to 0.3%.

Take `CCN(CC)CCNC(=O)c1ccc(NC(C)=O)cc1`: the nuclear beta-catenin stimulation amounted to 1%.

Consider `CC1(C)O[C@@H]2C[C@H]3[C@@H]4CCC5=CC(=O)CC[C@]5(C)[C@@]4(F)[C@@H](O)C[C@]3(C)[C@]2(C(=O)CCl)O1`, for which the nuclear beta-catenin stimulation worked out at 0.3%.

Consider `NNc1nncc2ccccc12`, for which the nuclear beta-catenin stimulation was -1.5%.

As to `CCOc1ccc(Cc2nccc3cc(OCC)c(OCC)cc23)cc1OCC`, the nuclear beta-catenin stimulation was 7.1%.

In the case of `NS(=O)(=O)c1cc2c(cc1Cl)NC(CSCc1ccccc1)=NS2(=O)=O`, the nuclear beta-catenin stimulation came to 0.7%.

With `CC(C(=O)O)c1ccc(C(=O)c2cccs2)cc1` (stereo not drawn), the nuclear beta-catenin stimulation is -0.7%.

As to `N[C@@H](CCC(=O)N[C@@H](CS)C(=O)NCC(=O)O)C(=O)O`, the nuclear beta-catenin stimulation is 4%.

On to `OC(CCN1CCCCC1)(c1ccccc1)c1ccccc1`, for which the nuclear beta-catenin stimulation was 2.1%.

Consider `COc1ccnc(CS(=O)c2nc3ccc(OC(F)F)cc3[nH]2)c1OC` (stereo not drawn), for which the nuclear beta-catenin stimulation worked out at 1.1%.

With `CC[C@]12CCCN3CCc4c(n(c5ccccc45)[C@@](O)(C(=O)OC)C1)[C@@H]32`, the nuclear beta-catenin stimulation is -0.6%.

With `Cc1cn[nH]c1`, the nuclear beta-catenin stimulation is -2%.

As to `CCCCc1nc(Cl)c(CO)n1Cc1ccc(-c2ccccc2-c2nn[nH]n2)cc1`, the nuclear beta-catenin stimulation was 2.1%.

As to `C[N+](C)(C)CCCCCC[N+](C)(C)C`, the nuclear beta-catenin stimulation is -1.6%.

Take `O=C(OCc1ccccc1)c1ccccc1`: the nuclear beta-catenin stimulation stood at 2.2%.

Consider `COc1cc(C(=O)OCCCN2CCCN(CCCOC(=O)c3cc(OC)c(OC)c(OC)c3)CC2)cc(OC)c1OC`, for which the nuclear beta-catenin stimulation was determined as 1.7%.

For the origin of these results see PubChem BioAssay.
